# Results published in the supplement of paper PMC8728848.
# About 410 targets per protein were measured; listed, in parts, are those with the strongest signals and a random draw of the rest.
# B1: MpL2 (Macrolepiota procera) (protein)
# chain: MSTQVSSGQTYKITNVKAGTVIDLSGEDNKSIIGYPYHSGKNQQWTFNWTGKAWTLRSASSGSYLGIEGTPADGTRLVAVNDPFEWHIWRDEANENAFRIFVPFTNYNLRLSGYGDTTPGTPVQLWWTWEGLHQTWTIDRP
# How the values were obtained:
# Experiment in all cases: glycan array binding signal (z-score within array); higher = stronger binding
# Conditions in all cases: glycan notation: IUPAC condensed, linker removed; mutation: D109R
# [1] = target: Fuc(a1-2)Gal(b1-3)GlcNAc(b1-3)Gal(b1-4)Glc
# Method in brief: (§1)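 Glycan array data came from 3228 arrays in the Consortium for Functional Glycomics database, and only arrays with an available protein sequence were kept. Glycan names were put into IUPAC-condensed notation, and columns mapping to the same glycan were averaged. The binding signal is a within-array Z-score, averaged across arrays of one protein sequence run at different concentrations or buffers and across linkers. A negative Z-score can be read as non-binding.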
# [2] = target: Fuc(a1-2)Gal(b1-3)[Fuc(a1-4)]GlcNAc(b1-3)[Gal(b1-4)GlcNAc(b1-6)]Gal(b1-4)Glc
# Method in brief: as §1
# [3] = target: Fuc(a1-2)Gal6S(b1-3)GlcNAc6S
# Method in brief: as §1
# [4] = target: Fuc(a1-2)Gal6S(b1-4)Glc6S
# Method in brief: as §1
# [5] = target: Fuc(a1-2)[Gal(a1-3)]Gal(b1-3)GlcNAc(b1-3)GalNAc
# Method in brief: as §1
# [6] = target: Fuc(a1-2)[Gal(a1-3)]Gal(b1-4)GlcNAc(b1-3)GalNAc
# Method in brief: as §1
# [7] = target: Fuc(a1-2)[GalNAc(b1-3)]Gal
# Method in brief: as §1
# [8] = target: Fuc(a1-3)[Gal3S(b1-4)]GlcNAc6S
# Method in brief: as §1
# [9] = target: Gal(a1-3)Gal(b1-4)GlcNAc
# Method in brief: as §1
# [10] = target: Gal(a1-4)Gal(b1-4)GlcNAc
# Method in brief: as §1
# [11] = target: Gal(b1-3)Gal(b1-4)GlcNAc
# Method in brief: as §1
# [12] = target: Gal(b1-3)GalNAc
# Method in brief: as §1
# [13] = target: Gal(b1-3)GalNAc(a1-3)[Fuc(a1-2)]Gal(b1-4)GlcNAc
# Method in brief: as §1
# [14] = target: Gal(b1-3)GlcNAc(a1-6)Gal(b1-4)GlcNAc
# Method in brief: as §1
# [15] = target: Gal(b1-3)GlcNAc(b1-2)[Gal(b1-3)GlcNAc(b1-6)]Man(a1-6)[Gal(b1-3)GlcNAc(b1-2)Man(a1-3)]Man(b1-4)GlcNAc(b1-4)GlcNAc
# Method in brief: as §1
# [16] = target: Gal(b1-3)GlcNAc(b1-3)Gal(b1-4)GlcNAc(b1-6)[Gal(b1-3)GlcNAc(b1-3)]Gal(b1-4)Glc
# Method in brief: as §1
# [17] = target: Gal(b1-3)[Fuc(a1-4)]GlcNAc
# Method in brief: as §1
# [18] = target: Gal(b1-4)Glc
# Method in brief: as §1
# [19] = target: Gal(b1-4)GlcNAc(a1-6)Gal(b1-4)GlcNAc
# Method in brief: as §1
# [20] = target: Gal(b1-4)GlcNAc(b1-2)Man(a1-3)[GlcNAc(b1-2)Man(a1-6)]Man(b1-4)GlcNAc(b1-4)GlcNAc
# Method in brief: as §1
# [21] = target: Gal(b1-4)GlcNAc(b1-3)Gal(b1-4)GlcNAc(b1-2)[Gal(b1-4)GlcNAc(b1-3)Gal(b1-4)GlcNAc(b1-6)]Man(a1-6)[Gal(b1-4)GlcNAc(b1-3)Gal(b1-4)GlcNAc(b1-2)Man(a1-3)]Man(b1-4)GlcNAc(b1-4)[Fuc(a1-6)]GlcNAc
# Method in brief: as §1
# [22] = target: Gal(b1-4)GlcNAc(b1-3)Gal(b1-4)GlcNAc(b1-3)Gal(b1-4)GlcNAc(b1-2)[Gal(b1-4)GlcNAc(b1-3)Gal(b1-4)GlcNAc(b1-3)Gal(b1-4)GlcNAc(b1-6)]Man(a1-6)[Gal(b1-4)GlcNAc(b1-3)Gal(b1-4)GlcNAc(b1-3)Gal(b1-4)GlcNAc(b1-2)Man(a1-3)]Man(b1-4)GlcNAc(b1-4)[Fuc(a1-6)]GlcNAc
# Method in brief: as §1
# [23] = target: Gal(b1-4)GlcNAc(b1-3)Gal(b1-4)GlcNAc(b1-3)Gal(b1-4)GlcNAc(b1-3)Gal(b1-4)GlcNAc(b1-2)Man(a1-3)[Gal(b1-4)GlcNAc(b1-3)Gal(b1-4)GlcNAc(b1-3)Gal(b1-4)GlcNAc(b1-3)Gal(b1-4)GlcNAc(b1-2)Man(a1-6)]Man(b1-4)GlcNAc(b1-4)GlcNAc
# Method in brief: as §1
# [24] = target: Gal(b1-4)GlcNAc(b1-3)Gal(b1-4)GlcNAc(b1-3)Gal(b1-4)GlcNAc(b1-3)Gal(b1-4)GlcNAc(b1-2)[Gal(b1-4)GlcNAc(b1-3)Gal(b1-4)GlcNAc(b1-3)Gal(b1-4)GlcNAc(b1-3)Gal(b1-4)GlcNAc(b1-6)]Man(a1-6)[Gal(b1-4)GlcNAc(b1-3)Gal(b1-4)GlcNAc(b1-3)Gal(b1-4)GlcNAc(b1-3)Gal(b1-4)GlcNAc(b1-2)Man(a1-3)]Man(b1-4)GlcNAc(b1-4)[Fuc(a1-6)]GlcNAc
# Method in brief: as §1
# [25] = target: Gal(b1-4)GlcNAc(b1-3)Gal(b1-4)GlcNAc(b1-3)Gal(b1-4)GlcNAc(b1-3)Gal(b1-4)GlcNAc(b1-3)Gal(b1-4)GlcNAc(b1-2)Man(a1-3)[Gal(b1-4)GlcNAc(b1-3)Gal(b1-4)GlcNAc(b1-3)Gal(b1-4)GlcNAc(b1-3)Gal(b1-4)GlcNAc(b1-3)Gal(b1-4)GlcNAc(b1-2)Man(a1-6)]Man(b1-4)GlcNAc(b1-4)GlcNAc
# Method in brief: as §1
# [26] = target: Gal(b1-4)GlcNAc(b1-3)Gal(b1-4)GlcNAc(b1-3)Gal(b1-4)GlcNAc(b1-3)Gal(b1-4)GlcNAc(b1-3)Gal(b1-4)GlcNAc(b1-2)[Gal(b1-4)GlcNAc(b1-3)Gal(b1-4)GlcNAc(b1-3)Gal(b1-4)GlcNAc(b1-3)Gal(b1-4)GlcNAc(b1-3)Gal(b1-4)GlcNAc(b1-6)]Man(a1-6)[Gal(b1-4)GlcNAc(b1-3)Gal(b1-4)GlcNAc(b1-3)Gal(b1-4)GlcNAc(b1-3)Gal(b1-4)GlcNAc(b1-3)Gal(b1-4)GlcNAc(b1-2)Man(a1-3)]Man(b1-4)GlcNAc(b1-4)[Fuc(a1-6)]GlcNAc
# Method in brief: as §1
# [27] = target: Gal3S(b1-3)GlcNAc
# Method in brief: as §1
# [28] = target: Gal6P(b1-4)GlcNAc
# Method in brief: as §1
# [29] = target: GalNAc(b1-3)GalNAc
# Method in brief: as §1
# [30] = target: GalNAc(b1-4)GlcNAc(b1-3)GalNAc(b1-4)GlcNAc
# Method in brief: as §1
# [31] = target: GalNAc3S(b1-4)GlcNAc3S
# Method in brief: as §1
# [32] = target: GalNAc3S(b1-4)[Fuc(a1-3)]GlcNAc
# Method in brief: as §1
# [33] = target: GlcNAc(a1-6)Gal(b1-4)GlcNAc
# Method in brief: as §1
# [34] = target: GlcNAc(b1-4)GlcNAc(b1-4)GlcNAc
# Method in brief: as §1
# [35] = target: GlcNAc(b1-4)GlcNAc(b1-4)GlcNAc(b1-4)GlcNAc(b1-4)GlcNAc
# Method in brief: as §1
# [36] = target: GlcNAc6S(b1-3)Gal(b1-4)GlcNAc
# Method in brief: as §1
# [37] = target: MurNAc(b1-4)GlcNAc
# Method in brief: as §1
# [38] = target: Neu5Ac(a2-3)Gal(b1-3)GalNAc(b1-3)Gal(a1-4)Gal(b1-4)Glc
# Method in brief: as §1
# [39] = target: Neu5Ac(a2-3)Gal(b1-4)GlcNAc(b1-2)Man(a1-3)[Neu5Ac(a2-3)Gal(b1-4)GlcNAc(b1-2)Man(a1-6)]Man(b1-4)GlcNAc(b1-4)[Fuc(a1-6)]GlcNAc
# Method in brief: as §1
# [40] = target: Neu5Ac(a2-6)Gal(b1-4)GlcNAc(b1-2)Man(a1-3)[Neu5Ac(a2-3)Gal(b1-4)GlcNAc(b1-2)Man(a1-6)]Man(b1-4)GlcNAc(b1-4)GlcNAc
# Method in brief: as §1
# [41] = target: Neu5Ac(a2-6)Gal(b1-4)GlcNAc(b1-2)Man(a1-3)[Neu5Ac(a2-6)Gal(b1-4)GlcNAc(b1-2)Man(a1-6)]Man(b1-4)GlcNAc(b1-4)[Fuc(a1-6)]GlcNAc
# Method in brief: as §1
# [42] = target: Neu5Ac(a2-6)Gal(b1-4)GlcNAc(b1-3)Gal(b1-4)GlcNAc(b1-3)GalNAc
# Method in brief: as §1
# [43] = target: Neu5Ac(a2-6)Gal(b1-4)GlcNAc(b1-3)[Neu5Ac(a2-6)Gal(b1-4)GlcNAc(b1-6)]GalNAc
# Method in brief: as §1
# [44] = target: Neu5Ac(a2-6)Gal(b1-4)GlcNAc6S
# Method in brief: as §1
# [45] = target: Neu5Ac(a2-6)GalNAc(b1-4)GlcNAc
# Method in brief: as §1
# [46] = target: Neu5Ac(a2-8)Neu5Ac(a2-8)Neu5Ac(a2-3)Gal(b1-4)Glc
# Method in brief: as §1
# [47] = target: Neu5Ac(a2-8)Neu5Ac(a2-8)Neu5Ac(a2-3)[GalNAc(b1-4)]Gal(b1-4)Glc
# Method in brief: as §1
binder,measurement,setting,value
B1,glycan array binding signal (z-score),[1],-0.257
same,glycan array binding signal (z-score),[2],-0.099
same,glycan array binding signal (z-score),[3],-0.247
same,glycan array binding signal (z-score),[4],-0.259
same,glycan array binding signal (z-score),[5],-0.266
same,glycan array binding signal (z-score),[6],-0.251
same,glycan array binding signal (z-score),[7],-0.247
same,glycan array binding signal (z-score),[8],-0.255
same,glycan array binding signal (z-score),[9],-0.264
same,glycan array binding signal (z-score),[10],-0.289
same,glycan array binding signal (z-score),[11],-0.255
same,glycan array binding signal (z-score),[12],-0.256
same,glycan array binding signal (z-score),[13],-0.201
same,glycan array binding signal (z-score),[14],3.81
same,glycan array binding signal (z-score),[15],3.46
same,glycan array binding signal (z-score),[16],3.65
same,glycan array binding signal (z-score),[17],-0.267
same,glycan array binding signal (z-score),[18],-0.244
same,glycan array binding signal (z-score),[19],12.2
same,glycan array binding signal (z-score),[20],-0.001
same,glycan array binding signal (z-score),[21],3.95
same,glycan array binding signal (z-score),[22],3.9
same,glycan array binding signal (z-score),[23],3.84
same,glycan array binding signal (z-score),[24],4.36
same,glycan array binding signal (z-score),[25],3.94
same,glycan array binding signal (z-score),[26],4.48
same,glycan array binding signal (z-score),[27],-0.276
same,glycan array binding signal (z-score),[28],-0.218
same,glycan array binding signal (z-score),[29],-0.254
same,glycan array binding signal (z-score),[30],3.89
same,glycan array binding signal (z-score),[31],-0.255
same,glycan array binding signal (z-score),[32],-0.254
same,glycan array binding signal (z-score),[33],6.07
same,glycan array binding signal (z-score),[34],-0.248
same,glycan array binding signal (z-score),[35],-0.246
same,glycan array binding signal (z-score),[36],0.055
same,glycan array binding signal (z-score),[37],-0.259
same,glycan array binding signal (z-score),[38],-0.241
same,glycan array binding signal (z-score),[39],-0.215
same,glycan array binding signal (z-score),[40],-0.261
same,glycan array binding signal (z-score),[41],-0.223
same,glycan array binding signal (z-score),[42],-0.261
same,glycan array binding signal (z-score),[43],-0.255
same,glycan array binding signal (z-score),[44],-0.289
same,glycan array binding signal (z-score),[45],-0.301
same,glycan array binding signal (z-score),[46],-0.272
same,glycan array binding signal (z-score),[47],-0.234
